Where “and” joins values, the source holds several entries; their conditions need not be identical. Identical values can stand only once. Results filed as inconclusive are left out. The source holds several records for some structures; these can differ, active in one and inactive in another. Calls of active or inactive are those of the source. Unless noted, the call rests on the fitted dose curve; in most records, active means well fitted curve in the direction sought with a large enough effect; inconclusive means small, poorly fitted or top-dose-only effect, or another doubt; inactive means no such curve, though single readings can be large; an effect the other way counts as inactive or inconclusive.
Columns and labels:
[1] = Cell Viability - H-4-II-E (AID 543); further: on the % scale 0 is the no-effect control and ±100 the full control effect; nearly all actives have a fitted effect of over 35% in size
Summary of the method: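 CellTiter-Glo luminescence (intracellular ATP) measured after 40 h compound exposure at 37 °C in H-4-II-E rat hepatoma cells seeded at 1500/well. Values are AC50s fitted with the standard Hill equation.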

[2] = MultiTox-Fluor Cytotoxicity Assay - LYMP1-001 - Dead Cells (AID 946); further: potency means the concentration at half of the fitted maximal effect
Summary of the method: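 AC50 from Hill fit of concentration-response; data normalized to DMSO (basal) and 15 uM tetraoctylammonium bromide (100%). LYMP1-001 lymphoblastoid cells, 2500/well, 16 hr compound at 37 C; dead-cell protease fluorescence, Ex/Em 485/520.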

[3] = MultiTox-Fluor Cytotoxicity Assay - LYMP1-002 - Live Cells (AID 955);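 further: cells exposed to compound for 16 hours; on the % scale 0 is the no-effect control and ±100 the full control effect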
Summary of the method: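 After 16 h compound exposure at 37 C, live LYMP1-002 lymphoblastoid cells (2500/well) were quantified by cleavage of cell-permeant GF-AFC substrate, read at 405/510 nm after 60 min. Concentration-response fitted with Hill equation for AC50.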

[4] = MultiTox-Fluor Cytotoxicity Assay - LYMP1-003 - Dead Cells (AID 961); further: nearly all actives have a fitted effect of over 70% in size; further: potency means the concentration at half of the fitted maximal effect
Summary of the method: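 Human lymphoblastoid LYMP1-003 cells (2500/well) were treated with compounds for 16 hr at 37 C in complete medium. Dead-cell protease release was read by bis-AAF-R110 fluorescence (Ex/Em 485/520). AC50 came from Hill fits, normalized to DMSO and 15 uM tetraoctylammonium bromide.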

[5] = Cell Viability - LYMP2-009 (AID 968);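 further: series mostly up to about 92 µM; 0% = DMSO alone and the full-kill end = tetraoctylammonium bromide at 92 µM; nearly all actives have a fitted effect of over 55% in size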
[6] = Cell Viability - LYMP2-023 (AID 975);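 further: cellular ATP measured by luciferase luminescence as viability proxy; series mostly up to about 92 µM; cells exposed to compound for 24 hours at 37 °C; plate controls were DMSO only for no effect and 92 µM tetraoctylammonium bromide control for full effect; nearly all actives have a fitted effect of over 55% in size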
Summary of the method: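 Intracellular ATP, read by CellTiter-Glo luminescence, reports viability after 24 hr compound exposure at 37 C. 2500 lymphoblastoid cells/well (LYMP2-023) seeded 5 hr beforehand; Hill fits give AC50; positive control tetraoctylammonium bromide.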

[7] = Cell Viability - LYMP2-025 (AID 976); further: potency means the concentration at half of the fitted maximal effect
Summary of the method: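 Cytotoxicity read as loss of intracellular ATP (luciferase luminescence) after 24 h compound treatment at 37 C. Uses LYMP2-025 lymphoblastoid cells in 1536-well format; Hill-equation modelling gives AC50; tetraoctylammonium bromide as positive control.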

[8] = Cell Viability - LYMP2-012 (AID 982);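 further: cellular ATP by luciferase luminescence where a drop means cytotoxicity; cells exposed to compound for one day before reading; 0% = DMSO only and full loss = 92 µM tetraoctylammonium bromide; nearly all actives have a fitted effect of over 55% in size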
[9] = Cell Viability - LYMP2-014 (AID 983);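 further: series mostly up to about 92 µM; plate controls were DMSO only for no effect and 92 µM tetraoctylammonium bromide for full effect; nearly all actives have a fitted effect of over 50% in size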
Summary of the method: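 Intracellular ATP loss, read by luciferase luminescence, measures acute cytotoxicity after 24 h compound exposure of lymphoblastoid LYMP2-014 cells (2500/well, 37 C). Concentration-response data fitted to the Hill equation for AC50.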

[10] = Cell Viability - LYMP2-016 (AID 984);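 further: cells exposed to compound for 24 hours at 37 °C; on the % scale 0 is the no-effect control and ±100 the full control effect; nearly all actives have a fitted effect of over 55% in size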
Summary of the method: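 Acute toxicity in a Coriell human lymphoblastoid line is scored as loss of intracellular ATP over 24 h of treatment in complete medium. CellTiter-Glo signal is fitted across concentrations with the Hill equation to give AC50.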

[11] = Cell Viability - LYMP2-026 (AID 989); further: nearly all actives have a fitted effect of over 50% in size; further: potency means the concentration at half of the fitted maximal effect
Summary of the method: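 Cytotoxicity read as ATP-dependent luminescence (CellTiter-Glo, 30 min room temperature) after 24 h compound treatment at 37 C. LYMP2-026 lymphoblastoid line seeded at 2500 cells/well; AC50 derived by standard Hill equation.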

[12] = target: Glucocorticoid receptor (Homo sapiens) (UniProt P04150); experiment: qHTS assay for small molecule agonists of glucocorticoid receptor signaling (AID 588532; active means well fitted curve in the direction sought with a large enough effect in the signal ratio, with a control signal flat; the % refers to the signal ratio;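 further: 100% = dexamethasone at 0.1 µM and 0% = DMSO only wells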); details: HeLa MMTV-bla, beta-lactamase ratio, agonist, 18 h; stronger effect = higher value; percent of dexamethasone control, DMSO zero
Summary of the method: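 Stimulation of a glucocorticoid response element-driven beta-lactamase gene was measured in HeLa cells. Responses were scaled between DMSO basal and 0.1 uM dexamethasone, then fitted for half-maximal stimulation.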

[13] = target: Peroxisome proliferator-activated receptor gamma (Homo sapiens) (UniProt P37231); experiment: qHTS assay for small molecule antagonists of peroxisome proliferator-activated receptor gamma signaling (AID 588537; active means well fitted inhibition curve with a large enough effect in the signal ratio, with a control signal flat, not every such curve was filed as active; the % refers to the signal ratio; further: potency means the concentration at half of the fitted maximal effect)
Summary of the method: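 Compounds are tested as concentration series for inhibition of rosiglitazone-driven (50 nM) reporter expression in GeneBLAzer PPAR-gamma-UAS-bla HEK293 cells. After 16 h at 37 C, CCF4 substrate is added for 2 h at room temperature and blue/green fluorescence is measured.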

[14] = qHTS assay for small molecule activators of the nuclear factor-kappa B (NF-kB) signaling pathway (AID 651749; active means well fitted activation curve with a large enough effect in the signal ratio; the % refers to the signal ratio; further: series mostly up to about 77 µM; % of control where 0% means no effect); details: NF-kB-bla ME-180 cells, beta-lactamase FRET ratio, 16 h; activation: stronger effect = higher value
Summary of the method: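 Human ME-180 cervical cells with an NF-kB-bla construct; compounds added via 23 nL pin transfer, DMSO as vehicle; incubation 16 hr. Reporter activity measured by FRET disruption.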

[15] = qHTS assay for small molecule disruptors of the mitochondrial membrane potential - 1 hr assay (AID 651754; calls by dose curve; further: on the % scale 0 is the no-effect control and ±100 the full control effect; nearly all actives have a fitted effect of over 35% in size)
Summary of the method: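 Mitochondrial potential in living HepG2 cells after 1 hr compound treatment at 37C was read with Mito-MPS dye added for a further 30 min. Red aggregate and green monomer fluorescence were measured; loss of potential leaves dye as cytoplasmic monomers.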

[16] = qHTS assay for small molecule disruptors of the mitochondrial membrane potential - 5 hr assay (AID 651755; calls by dose curve; further: on the % scale 0 is the no-effect control and ±100 the full control effect; nearly all actives have a fitted effect of over 40% in size)
Summary of the method: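 Seed HepG2 overnight, add compound, incubate 5 hr at 37C and 5% CO2, stain 30 min with Mito-MPS, then measure monomer (490/535 nm) and aggregate (540/590 nm) fluorescence.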

[17] = qHTS assay for cell viability of the p53RE-bla HCT-116 cell line (AID 743292)
Summary of the method: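 HCT-116 p53RE-bla cells seeded 4,000/well; 5 h at 37 C; compound (DMSO) added; 16 h at 37 C; CellTiter-Glo added, 30 min RT; luminescence read.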

[18] = Cell Viability - BJ (AID 421; calls by dose curve;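 further: potency means the concentration at half of the fitted maximal effect; cells exposed to compound for 40 hours at 37 °C before readout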); details: BJ fibroblast viability, qHTS
Summary of the method: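 Luminescent ATP signal (CellTiter-Glo, 20 min at room temperature) served as the read-out of viable BJ cells after 40 hours of compound treatment. Responses were scaled between DMSO and 100 uM tamoxifen, and AC50 values were obtained by Hill modeling.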

[19] = Cell Viability - SK-N-SH (AID 435; calls by dose curve; further: potency means the concentration at half of the fitted maximal effect); details: SK-N-SH neuroblastoma cell viability qHTS
Summary of the method: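 Cells seeded at 1500 per well and incubated 5 hr at 37 °C. Compound added, then 40 hr at 37 °C. CellTiter-Glo added, 20 min at room temperature, luminescence read.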

[20] = Confirmation and Secondary Assay for Modulators of Hemoglobin Beta Chain Splicing at IVS2 654 locus (AID 910);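 further: per-well total GFP intensity by laser scanning cytometry after 2-day treatment; % of control where 0% means no effect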
Summary of the method: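 HeLa cells stably carrying EGFP interrupted by mutant beta-globin IVS2-654 intron (CMV-driven) were treated with compound for 2 days at 37C; corrected splicing was scored as total peak GFP intensity per well (488 nm excitation, 500-520 nm emission).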

Glucocorticoid receptor (Homo sapiens), sequence (P04150 whole entry, looked up): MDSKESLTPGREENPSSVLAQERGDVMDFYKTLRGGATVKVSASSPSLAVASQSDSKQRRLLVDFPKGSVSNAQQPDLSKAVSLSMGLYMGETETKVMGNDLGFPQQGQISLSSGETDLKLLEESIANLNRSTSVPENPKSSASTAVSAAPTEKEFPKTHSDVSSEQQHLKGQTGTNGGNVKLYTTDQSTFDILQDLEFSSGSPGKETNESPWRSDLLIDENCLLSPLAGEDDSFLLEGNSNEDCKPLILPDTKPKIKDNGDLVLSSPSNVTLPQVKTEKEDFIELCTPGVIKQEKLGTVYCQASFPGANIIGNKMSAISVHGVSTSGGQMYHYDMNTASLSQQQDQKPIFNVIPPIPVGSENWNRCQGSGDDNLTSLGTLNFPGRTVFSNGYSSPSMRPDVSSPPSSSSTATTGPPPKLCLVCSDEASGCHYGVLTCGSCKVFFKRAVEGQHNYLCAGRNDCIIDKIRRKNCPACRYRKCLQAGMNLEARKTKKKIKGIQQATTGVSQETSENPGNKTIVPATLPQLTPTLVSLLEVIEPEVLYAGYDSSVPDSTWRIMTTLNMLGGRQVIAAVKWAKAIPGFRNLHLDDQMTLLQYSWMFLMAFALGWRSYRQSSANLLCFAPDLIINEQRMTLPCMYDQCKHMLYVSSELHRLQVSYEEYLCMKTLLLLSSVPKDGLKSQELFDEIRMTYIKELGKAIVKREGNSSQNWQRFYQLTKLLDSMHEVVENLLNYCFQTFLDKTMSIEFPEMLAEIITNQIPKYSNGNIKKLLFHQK
Peroxisome proliferator-activated receptor gamma (Homo sapiens), sequence (P37231 whole entry, looked up): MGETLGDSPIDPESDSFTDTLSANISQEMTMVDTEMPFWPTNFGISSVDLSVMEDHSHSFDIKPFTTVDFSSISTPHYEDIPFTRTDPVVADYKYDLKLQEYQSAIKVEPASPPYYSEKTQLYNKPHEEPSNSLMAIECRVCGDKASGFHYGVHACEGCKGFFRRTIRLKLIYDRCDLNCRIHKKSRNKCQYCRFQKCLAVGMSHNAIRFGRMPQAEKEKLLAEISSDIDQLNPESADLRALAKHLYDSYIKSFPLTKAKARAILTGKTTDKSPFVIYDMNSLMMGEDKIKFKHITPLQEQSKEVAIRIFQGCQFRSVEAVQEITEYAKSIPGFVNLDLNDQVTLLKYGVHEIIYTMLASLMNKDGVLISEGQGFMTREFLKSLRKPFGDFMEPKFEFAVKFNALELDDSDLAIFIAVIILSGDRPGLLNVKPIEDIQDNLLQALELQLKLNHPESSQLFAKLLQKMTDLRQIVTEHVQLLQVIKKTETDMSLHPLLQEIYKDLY

ClC1=C(Cl)C2(Cl)C3C(Cl)C=CC3C1(Cl)C2(Cl)Cl (stereo unspecified)
inactive: Potency [1] | outcome [3] | Potency [5] | Potency [6] | Potency [7] | Potency [8] | Potency [9] | Potency [10] | Potency [11] | activation [12] 0.68% | Potency [13] | activation [14] 1.89% | Potency [15] | Potency [16] | Potency [17]
active: Potency [2] 50.1 µM | Potency [4] 39.8 µM

O=C(O)COc1ccc(Cl)cc1Cl
inactive: Potency [18] > 92 µM | Potency [19] > 92 µM | Potency [1] | Potency [2] | outcome [3] | Potency [4] | Potency [5] | Potency [6] | Potency [7] | Potency [8] | Potency [9] | Potency [10] | Potency [11] | activation [12] -2.35% [middle of 4 runs] | Potency [15] | Potency [16] | Potency [17]

C=CCc1ccc2c(c1)OCO2
inactive: Potency [18] > 92 µM | Potency [19] > 92 µM | Potency [1] | Potency [20] | Potency [2] | outcome [3] | Potency [4] | Potency [5] | Potency [6] | Potency [7] | Potency [8] | Potency [9] | Potency [10] | Potency [11] | activation [14] -0.401% | Potency [17]

CNC(=O)O/N=C/C(C)(C)SC
inactive and 39.8 µM (active): Potency [13]
inactive: Potency [18] > 92 µM | Potency [19] > 92 µM | Potency [1] | Potency [2] | outcome [3] | Potency [4] | Potency [6] | Potency [7] | Potency [8] | Potency [9] | Potency [10] | Potency [11] | activation [12] -4.75% and -0.357% and -10.4% | activation [14] -0.362% and -4.25% and 1.36% | Potency [15] | Potency [16] | Potency [17]

c1ccc(N=Nc2ccccc2)cc1
inactive: Potency [18] > 92 µM | Potency [19] > 92 µM | Potency [1] | Potency [20] | Potency [2] | outcome [3] | Potency [4] | Potency [5] | Potency [6] | Potency [7] | Potency [8] | Potency [9] | Potency [10] | Potency [11] | activation [12] 3.39% | Potency [13] | activation [14] -0.765% and -3.19% | Potency [15] | Potency [16] | Potency [17]

ClC1=C(Cl)C2(Cl)C3C4C=CC(C4)C3C1(Cl)C2(Cl)Cl (stereo unspecified)
inactive: Potency [18] > 92 µM | Potency [19] > 92 µM | Potency [20] | outcome [3] | Potency [5] | activation [12] 16.6% | Potency [13] | Potency [15] | Potency [16]
active: Potency [4] 39.8 µM | Potency [7] 50.1 µM | Potency [11] 50.1 µM

O=C(O)CNCP(=O)(O)O
inactive: Potency [20]

c1ccc2c(c1)[nH]c1cnccc12
inactive: Potency [20]

CNC(=O)N(C)c1nnc(C(C)(C)C)s1
inactive: Potency [20] | Potency [13] | activation [14] -0.0908% | Potency [17]
